Laboratory results: PubChem BioAssay AID1159580 (chemical genetic matrix, 2015)
The campaign covered roughly 5,500 compounds. About 2,000 (36%) were called active. Roughly 18% stayed inconclusive and do not appear here. Cut-off read from the data, not from the text of the source: active = normalized growth mostly below about 0.91 (no sharp cut-off); inconclusive = no clear call, values can overlap the other calls; inactive = mostly above about 0.92. The list shows a part of the results.

Experiment: chemical genetic growth profiling, strain panel (AID 1159580);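 note: tested at 20 µM; growth read once vehicle control cultures reached saturation at 30 °C; 1 = growth at the plate median or of vehicle wells; lower values mean less growth of the strain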
Details: growth OD

Measured: normalized growth

O=C1C(O)=C(O)C(=O)C(O)=C1O
inactive: S. cerevisiae deletion strains, locus YJR075W, strain HOC1, stronger effect = lower value 0.999 | S. cerevisiae deletion strains, locus YKL009W, strain mrt4, stronger effect = lower value 0.983 | S. cerevisiae deletion strains, locus YKL068W, stronger effect = lower value 0.979 | S. cerevisiae deletion strains, locus YKL085W, strain MDH1 (second series), stronger effect = lower value 0.956 | S. cerevisiae deletion strains, locus YKL085W, strain MDH1, stronger effect = lower value 0.956 | S. cerevisiae deletion strains, locus YKL160W, strain elf1, stronger effect = lower value 1.03 | S. cerevisiae deletion strains, locus YKL190W, strain CNB1, stronger effect = lower value 0.98 | S. cerevisiae deletion strains, locus YKR001C, strain vps1, stronger effect = lower value 0.995 | S. cerevisiae deletion strains, locus YKR026C, strain gcn3, stronger effect = lower value 1.02 | S. cerevisiae deletion strains, locus YKR091W, strain srl3, stronger effect = lower value 0.999 | S. cerevisiae deletion strains, locus YLL001W, strain dnm1, stronger effect = lower value 1.01 | S. cerevisiae deletion strains, locus YLL026W, stronger effect = lower value 1.02 | S. cerevisiae deletion strains, locus YLL041C, strain sdh2, stronger effect = lower value 1.01 | S. cerevisiae deletion strains, locus YLR027C, strain aat2, stronger effect = lower value 1.02 | S. cerevisiae deletion strains, locus YLR039C, strain RIC1, stronger effect = lower value 0.957 | S. cerevisiae deletion strains, locus YLR058C, strain SHM2, stronger effect = lower value 0.98 | S. cerevisiae deletion strains, locus YLR102C, strain apc9, stronger effect = lower value 0.989 | S. cerevisiae deletion strains, locus YLR113W, strain HOG1, stronger effect = lower value 0.969 | S. cerevisiae deletion strains, locus YLR221C, strain rsa3, stronger effect = lower value 1 | S. cerevisiae deletion strains, locus YLR258W, strain gsy2, stronger effect = lower value 1.03 | S. cerevisiae deletion strains, locus YLR262C, strain YPT6 (second series), stronger effect = lower value 0.995 | S. cerevisiae deletion strains, locus YLR262C, strain YPT6, stronger effect = lower value 0.946 | S. cerevisiae deletion strains, locus YLR268W, strain sec22, stronger effect = lower value 0.964 | S. cerevisiae deletion strains, locus YLR320W, strain mms22, stronger effect = lower value 1.01 | S. cerevisiae deletion strains, locus YLR330W, strain CHS5, stronger effect = lower value 1.01 | S. cerevisiae deletion strains, locus YLR342W, strain FKS1 (second series), stronger effect = lower value 1.07 | S. cerevisiae deletion strains, locus YLR342W, strain FKS1, stronger effect = lower value 1.01 | S. cerevisiae deletion strains, locus YLR357W, strain rsc2, stronger effect = lower value 0.989 | S. cerevisiae deletion strains, locus YLR370C, strain arc18, stronger effect = lower value 1.01 | S. cerevisiae deletion strains, locus YLR371W, strain rom2, stronger effect = lower value 1 | S. cerevisiae deletion strains, locus YLR384C, strain iki3, stronger effect = lower value 1.03 | S. cerevisiae deletion strains, locus YLR418C, strain cdc73, stronger effect = lower value 0.944 | S. cerevisiae deletion strains, locus YML016C, strain PPZ1, stronger effect = lower value 0.988 | S. cerevisiae deletion strains, locus YML032C, strain rad52, stronger effect = lower value 1.01 | S. cerevisiae deletion strains, locus YML120C, strain ndi1, stronger effect = lower value 1.01 | S. cerevisiae deletion strains, locus YML124C, strain tub3, stronger effect = lower value 0.997 | S. cerevisiae deletion strains, locus YMR058W, strain fet3, stronger effect = lower value 1.02 | S. cerevisiae deletion strains, locus YMR078C, strain ctf18, stronger effect = lower value 0.995 | S. cerevisiae deletion strains, locus YMR125W, strain sto1, stronger effect = lower value 1.02 | S. cerevisiae deletion strains, locus YMR129W, stronger effect = lower value 1.01 | S. cerevisiae deletion strains, locus YMR205C, strain PFK2, stronger effect = lower value 1 | S. cerevisiae deletion strains, locus YMR223W, strain ubp8, stronger effect = lower value 1.03 | S. cerevisiae deletion strains, locus YMR231W, strain pep5, stronger effect = lower value 1 | S. cerevisiae deletion strains, locus YMR263W, strain SAP30, stronger effect = lower value 0.96 | S. cerevisiae deletion strains, locus YMR307W, strain GAS1, stronger effect = lower value 1.03 | S. cerevisiae deletion strains, locus YNL067W, strain RPL9B, stronger effect = lower value 0.969 | S. cerevisiae deletion strains, locus YNL071W, strain lat1, stronger effect = lower value 1.02 | S. cerevisiae deletion strains, locus YNL128W, strain TEP1, stronger effect = lower value 0.944 | S. cerevisiae deletion strains, locus YNL153C, strain GIM3, stronger effect = lower value 0.956 | S. cerevisiae deletion strains, locus YNL183C, strain NPR1, stronger effect = lower value 0.927 | S. cerevisiae deletion strains, locus YNL209W, strain ssb2, stronger effect = lower value 1 | S. cerevisiae deletion strains, locus YNL233W, strain BNI4, stronger effect = lower value 0.982 | S. cerevisiae deletion strains, locus YNL248C, strain rpa49, stronger effect = lower value 1.05 | S. cerevisiae deletion strains, locus YNL250W, strain rad50, stronger effect = lower value 0.966 | S. cerevisiae deletion strains, locus YNL271C, strain bni1, stronger effect = lower value 0.998 | S. cerevisiae deletion strains, locus YNL298W, strain CLA4, stronger effect = lower value 0.98 | S. cerevisiae deletion strains, locus YNL307C, strain MCK1, stronger effect = lower value 1.02 | S. cerevisiae deletion strains, locus YNL322C, strain KRE1 (second series), stronger effect = lower value 1.02 | S. cerevisiae deletion strains, locus YNL322C, strain KRE1, stronger effect = lower value 0.98 | S. cerevisiae deletion strains, locus YNR049C, strain mso1, stronger effect = lower value 1.01 | S. cerevisiae deletion strains, locus YNR052C, strain pop2, stronger effect = lower value 1.02 | S. cerevisiae deletion strains, locus YOL006C, strain TOP1, stronger effect = lower value 0.968 | S. cerevisiae deletion strains, locus YOL012C, strain htz1 0.781 | S. cerevisiae deletion strains, locus YOL147C, strain pex11, stronger effect = lower value 0.993 | S. cerevisiae deletion strains, locus YOR001W, strain rrp6, stronger effect = lower value 0.999 | S. cerevisiae deletion strains, locus YOR061W, strain CKA2, stronger effect = lower value 0.961 | S. cerevisiae deletion strains, locus YOR069W, strain VPS5, stronger effect = lower value 1 | S. cerevisiae deletion strains, locus YOR070C, strain gyp1, stronger effect = lower value 1.01 | S. cerevisiae deletion strains, locus YOR080W, strain dia2, stronger effect = lower value 1.02 | S. cerevisiae deletion strains, locus YOR083W, strain WHI5, stronger effect = lower value 0.984 | S. cerevisiae deletion strains, locus YOR106W, strain vam3, stronger effect = lower value 1.02 | S. cerevisiae deletion strains, locus YOR136W, strain idh2, stronger effect = lower value 0.999 | S. cerevisiae deletion strains, locus YOR144C, strain elg1, stronger effect = lower value 0.989 | S. cerevisiae deletion strains, locus YOR184W, strain ser1, stronger effect = lower value 1.08 | S. cerevisiae deletion strains, locus YOR231W, strain MKK1, stronger effect = lower value 0.987 | S. cerevisiae deletion strains, locus YOR265W, strain rbl2, stronger effect = lower value 1.01 | S. cerevisiae deletion strains, locus YOR270C, strain vph1, stronger effect = lower value 1.05 | S. cerevisiae deletion strains, locus YOR290C, strain snf2, stronger effect = lower value 1.02 | S. cerevisiae deletion strains, locus YOR316C, strain cot1, stronger effect = lower value 0.988 | S. cerevisiae deletion strains, locus YPL051W, strain arl3, stronger effect = lower value 1.01 | S. cerevisiae deletion strains, locus YPL055C, strain LGE1, stronger effect = lower value 0.898 | S. cerevisiae deletion strains, locus YPL078C, strain atp4, stronger effect = lower value 1.03 | S. cerevisiae deletion strains, locus YPL106C, strain sse1, stronger effect = lower value 1.03 | S. cerevisiae deletion strains, locus YPL240C, strain hsp82, stronger effect = lower value 1.01 | S. cerevisiae deletion strains, locus YPL241C, strain CIN2, stronger effect = lower value 0.991 | S. cerevisiae deletion strains, locus YPL256C, strain CLN2, stronger effect = lower value 0.964 | S. cerevisiae deletion strains, locus YPR119W, strain clb2, stronger effect = lower value 0.996 | S. cerevisiae deletion strains, locus YPR141C, strain kar3, stronger effect = lower value 0.952 | S. cerevisiae deletion strains, locus YPR163C, strain tif3, stronger effect = lower value 0.998 | S. cerevisiae deletion strains, locus YPR167C, strain met16, stronger effect = lower value 0.99 | S. cerevisiae deletion strains, strain wtn01, stronger effect = lower value 0.994 | S. cerevisiae strains, strain wild type, stronger effect = lower value 0.989
